# Laboratory results as given in the supplement of paper PMC3334620.
# Whole data set: some 33,000 sequences, median “E-score (-0.5 to 0.5)” near -0.017, cut for the highest 2% near 0.3. Many of the other results were omitted from the sample, so the highest values are more common in it than they were.
# Molecular target: T1, Sut1 (UniProt P53032)
# T1 sequence: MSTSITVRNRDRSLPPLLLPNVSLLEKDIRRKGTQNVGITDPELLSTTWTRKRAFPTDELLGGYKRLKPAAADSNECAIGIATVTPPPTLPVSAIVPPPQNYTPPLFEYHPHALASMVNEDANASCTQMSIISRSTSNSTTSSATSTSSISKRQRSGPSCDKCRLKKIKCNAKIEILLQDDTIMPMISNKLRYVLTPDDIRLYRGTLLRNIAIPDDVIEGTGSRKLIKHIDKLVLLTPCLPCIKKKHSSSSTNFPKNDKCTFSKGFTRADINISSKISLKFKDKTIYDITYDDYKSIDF
# Experiment: PBM E-score (8-mer binding enrichment) (E-score (-0.5 to 0.5)); higher = stronger / more preferred TF binding
# Details: protein concentration: 200 nM; construct: GST-full length
# Procedure: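 Universal 'all 10-mer' protein binding microarrays (Agilent AMADID 015681) probed with GST-tagged S. cerevisiae TFs (full-length or DBD) made by in vitro transcription/translation (PURExpress), about 100-200 nM. Bound TF was detected with fluorescent anti-GST. Each ungapped 8-mer (which stands for itself and its reverse complement) is scored by the PBM enrichment score (E-score), a modified Wilcoxon-Mann-Whitney statistic from -0.5 to +0.5, computed with the Universal PBM Analysis Suite. Scale: above 0.35 generally sequence-specific binding.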
row,Sequence,PBM E-score
1,ACAGTGTC,-0.114
2,TGATTTAA,0.3
3,AGGGGTTC,-0.181
4,AGCGGAGC,0.137
5,CGGAGAGC,0.109
6,AGTTAAGA,0.0414
7,GGCGTTGA,-0.134
8,AGTATCAG,-0.0501
9,AATAGGCC,0.0314
10,GTATACTA,-0.155
11,CCGGAGTC,0.484
12,GTCCGAAC,0.397
13,GATAAACA,0.203
14,ATAAATAG,0.295
15,AAATTCCA,0.241
16,ACTAAGTC,0.0911
17,CCTCCGGA,0.374
18,TAAGATCA,0.0673
19,GAAACTTC,0.0956
20,CTGTCCGA,0.192
21,CAATGCTC,-0.0941
22,CATAAATA,0.168

row,Sequence,PBM E-score
1,ATGAGTCG,-0.157
2,CGACTCCG,0.47
3,GGATAGCC,0.0369
4,CGTAATGC,0.0921
5,AGTGCTCA,-0.105
6,ATCACGGA,0.402
7,ATCGGAGG,0.0998
8,AGTCCCAG,-0.199
9,CATATTGG,0.112
10,AAAACTAG,0.0495
11,AAATAACT,0.228
12,ACTCAATG,0.104
13,ATGATTTA,0.222
14,GCGCCGGA,0.196
15,AGTCCGAA,0.49
16,AGTTTTAT,0.211
17,TCATCGAA,0.0449
18,GAGTCGGC,0.00136
19,ACTCCCAT,-0.0456
20,AAATATAT,0.365
21,ACATCAAT,0.201
22,AACTAACC,0.336

row,Sequence,PBM E-score
1,ACACCCTA,-0.127
2,CAGCTATC,-0.207
3,CAAACTCC,0.356
4,AATGTGAG,0.13
5,CTCCGAGC,0.437
6,AAGTCCCT,-0.131
7,CGCCGGAA,0.132
8,CGAAACAC,0.0972
9,CAATAAAA,0.136
10,TGATCGCA,-0.221
11,CCTCAAGA,-0.113
12,ATTCGGCC,-0.0211
13,CTACCGGA,0.222
14,GTCACAAC,-0.0323
15,GAACCGTA,-0.234
16,ATTAGATG,0.303
17,TCTCCGAA,0.446
18,CCCGAAGG,-0.0908
19,AGCGCACC,-0.0534
20,AGAAATTA,0.335
21,ATAAGTTC,0.261
22,ATTCGGAG,0.432

row,Sequence,PBM E-score
1,CGGCTTTA,0.0621
2,AAACCCGA,0.198
3,AGGAGTGA,-0.0299
4,AGACGGAA,0.0433
5,CTCGGAAG,0.174
6,CGGACAAG,0.22
7,AGGGAGGG,-0.158
8,AGGAGTCA,0.0481
9,CCTCCGCC,-0.221
10,CCGCGGAG,0.308
11,AAAGTATA,0.214
12,AATTGAAG,0.115
13,GCAGCACC,0.0294
14,AGTAATTG,0.0745
15,GACGCCGC,-0.221
16,GGAGTTCA,0.339
17,AAGCGCAC,0.00639
18,ATCATACA,0.314
19,CAGATACC,-0.149
20,GTCGGATA,0.143
